Screens: PubChem, National Center for Advancing Translational Sciences (NCATS)
Only some compounds are listed: those with a hit (about 19% of all), similar ones and a draw of the others.
DT40 TDP1 CPT: growth inhibition of DT40 Tdp1-/-;hTDP1 cells with camptothecin (screen for TDP1 inhibitors) | chicken DT40 Tdp1-/-;hTDP1 cells + 20 nM CPT, ATP luminescence, 48 h | Potency, µM (series often up to 46.2 µM), inactives show at the top dose activity change, negative = growth inhibition, most hits filed as inhibitors | hit rate 12% among 420,000; further: potency means the concentration at half of the fitted maximal effect; nearly all actives have a fitted effect of over 55% in size
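Cell growth measured by CellTiter-Glo luminescence after a minimum 48 h, 37 C compound exposure with 20 nM CPT in Tdp1-knockout DT40 cells stably expressing hTDP1, seeded 400/well; qHTS titration format.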
TDP1 inh: blocks human tyrosyl-DNA phosphodiesterase 1. recombinant TDP1, AlphaScreen DNA substrate cleavage. Potency, µM (top dose mostly 130 µM), for the others: top-dose activity change, negative = inhibition, actives largely listed as inhibitors. hit rate 0.28% among 350,000. AID 485290; further: potency means the concentration at half of the fitted maximal effect; nearly all actives have a fitted effect of over 40% in size
Target sequence (Q9NUW8 whole entry, looked up): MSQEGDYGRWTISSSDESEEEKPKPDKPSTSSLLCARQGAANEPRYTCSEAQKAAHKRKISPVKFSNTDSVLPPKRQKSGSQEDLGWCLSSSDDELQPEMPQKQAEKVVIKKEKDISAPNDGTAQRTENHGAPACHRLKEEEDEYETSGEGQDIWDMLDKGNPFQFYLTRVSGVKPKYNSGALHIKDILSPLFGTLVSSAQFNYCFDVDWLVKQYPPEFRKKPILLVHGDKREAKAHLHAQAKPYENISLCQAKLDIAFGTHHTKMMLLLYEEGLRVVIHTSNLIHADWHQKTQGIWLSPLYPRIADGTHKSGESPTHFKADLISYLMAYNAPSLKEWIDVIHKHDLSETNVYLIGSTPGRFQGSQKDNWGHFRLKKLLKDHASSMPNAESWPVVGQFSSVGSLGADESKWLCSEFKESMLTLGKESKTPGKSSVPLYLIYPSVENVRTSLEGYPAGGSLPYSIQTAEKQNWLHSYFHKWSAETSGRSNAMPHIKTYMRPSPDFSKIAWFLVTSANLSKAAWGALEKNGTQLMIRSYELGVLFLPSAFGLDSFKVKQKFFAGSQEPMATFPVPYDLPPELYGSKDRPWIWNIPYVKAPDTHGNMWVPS
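Recombinant human Tdp1 (E. coli-expressed, 1 nM final) preincubated with compounds 15 min at room temperature, then 5'-biotin/3'-phosphotyrosine-FITC DNA substrate (15 nM final) added for 5 min. AlphaScreen beads (10 ug/ml final) added 10 min; cleavage lowers signal.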
Giardia kill: Giardia lamblia killing | Giardia lamblia trophozoite viability | activity change, % at 7.66 µM, hits read low | hit rate 0.15% among 340,000 | AID 540267; in the data active means activity change below about -80%; inconclusive means between about -30% and that limit;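 further: parasites exposed to compound for two days anaerobically before the ATP read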
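Each well holds 100 Giardia trophozoites and compound. After two days (48 hrs) at 37 deg C in anaerobic conditions, ATP is quantified by luminescence.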
IL-1B inflam inh: inflammasome signaling inhibition, IL-1 beta readout; THP-1 LPS/ATP IL-1B secretion, AlphaLISA, 16 h; hits give low values; activity change, % at 57.5 µM; hit rate 4.7% among 360,000; AID 743279; in the data active means activity change below about -50%; inconclusive means mostly about -30% to -49%
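Secreted IL-1B measured by AlphaLISA bead assay after 16 h compound exposure of THP-1 cells; compounds (final up to 57.5 uM) added 1 h before LPS (250 ng/mL) and ATP (1.25 mM) stimulation; lower signal means less secretion.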
TDP1 cell noCPT: qHTS for Inhibitors of human tyrosyl-DNA phosphodiesterase 1 (TDP1): qHTS in cells in absence of CPT | DT40 Tdp1-/- hTDP1 cells, no CPT, ATP luminescence, 48 h | Potency, µM (doses to about 46.2 µM), inactives show at the highest dose activity change, negative = growth inhibition, actives largely listed as inhibitors | hit rate 15% among 420,000; further: potency means the concentration at half of the fitted maximal effect; nearly all actives have a fitted effect of over 55% in size
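Camptothecin absent (DMSO only). Human TDP1-complemented DT40 knockout cells, 400 cells/well, 37 °C for minimum 48 hr; ATP measured via CellTiter-Glo, 30 min dark incubation, luminescence.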
ELG1 repair inh: blocks ELG1-dependent DNA repair in HEK293T cells. hit rate 2.3% among 330,000. HEK293T ELG1-luciferase reporter, luminescence, 16 h; DNA damage induced by 5-fluorouridine. AID 504467. Potency, µM (highest dose often 46.1 µM), inactives show at the highest dose activity change, negative = inhibition, actives largely listed as inhibitors; further: potency means the concentration at half of the fitted maximal effect; nearly all actives have a fitted effect of over 55% in size
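Quantitative HTS, concentration-response format. 2,000 cells/well co-treated with 5-fluorouridine and compound, 16 hr in 5% CO2 at 37 °C; ONE-Glo luminescence read after 30 min.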
Active calls of the source: *; u = inconclusive; x = no result shown; [ ] = another dose, or the depositor's remark. Unless noted, the call rests on the fitted dose curve; in most records, active means well fitted curve in the direction sought with a large enough effect; inconclusive means small, poorly fitted or top-dose-only effect, or another doubt; inactive means no such curve, though single readings can be large; an effect the other way counts as inactive or inconclusive. On the % scale 0 is the no-effect control and ±100 the full control effect.

SMILES	DT40 TDP1 CPT	TDP1 inh	Giardia kill	IL-1B inflam inh	TDP1 cell noCPT	ELG1 repair inh
CCOC(=O)C1(CCCc2ccccc2)CCN(C(=O)CCOC)CC1	0%	x	-2	0	u	-13%
O=C(Nc1ccc(Cl)c(S(=O)(=O)Nc2ccccc2Cl)c1)c1cccs1	-13%	3%	4	-93*	u	-15%
O=C(NCc1ccco1)c1cnn2c(C(F)(F)F)cc(-c3cccs3)nc12	15µM*	2%	-10	-16	21µM*	u
O=C(CN1CCCC1)Nc1nc(-c2ccc(Cl)cc2)cs1	26µM*	x	x	-11	16µM*	x
CCC(=O)OCOc1ccc(/C=C2/CCC(CN(C)C)C2=O)cc1 (stereo unspecified)	2.3µM*	x	1	-1	2.9µM*	x
COc1ccc(S(=O)(=O)N2CC(C)N(C(=O)N(C)C)C2C)cc1 (stereo unspecified)	-2%	4%	22	22	3%	0%
CCOc1ccc(C2CC=C(C(C)=O)CN2S(=O)(=O)c2ccc(C)cc2)cc1 (stereo unspecified)	23µM*	x	x	-3	23µM*	x
Cc1cc(NC(=O)NC(=O)c2ccccc2NC(=O)CN)ccc1Oc1ncc(Br)cn1	0.82µM*	x	-8	-15	0.58µM*	x
CN1C(=O)Cc2cc(S(=O)(=O)CCC(=O)Nc3ccc(F)c(Cl)c3)ccc21	u	5%	x	x	-2%	x
CNS(=O)(=O)c1ccc(CNC[C@H]2O[C@@H](n3cnc(C(N)=O)n3)[C@H](O)[C@@H]2O)cc1	-3%	x	-2	17	12%	x
C/C(=N\NS(=O)(=O)c1ccc(C)cc1)c1cccs1	-2%	4%	0	-16	-30%	9%
COC(=O)Cn1c(C)nc([N+](=O)[O-])c1Br	-30%	0%	0	u	u	-6%
Cc1ccc(CN2C(=O)N(c3ccccc3)C(=O)C2CC(=O)Nc2ccccc2)cc1 (stereo unspecified)	-22%	6%	x	x	u	x
COc1ccc(CCNC(=O)c2cnn(-c3ccc(F)cc3)c2C2CCN(C(=O)OC(C)(C)C)CC2)c(OC)c1	u	3%	x	x	13µM*	x
Clc1ccc(C2=C3CCCCn4c(-c5ccccc5)c[n+](c43)C2)cc1	u	10%	3	-17	u	u
O=C(NCCSCc1c(F)cccc1Cl)C1CCN(S(=O)(=O)Cc2ccccc2)CC1	-25%	-3%	x	x	-17%	x
CCOC(=O)C1CCN(c2ncnc3c(C)csc23)CC1	u	1%	u	-6	13µM*	u
CCCn1nc(NC(=O)c2cccs2)c2cc3cc(C)ccc3nc21	u	-12%	13	-21	16µM*	u
COc1ccc(Cn2c(=O)sc3ccccc3c2=O)cc1	1%	x	1	13	-23%	7%
O=C(COc1ccc(Cl)cc1Cl)NC(=S)Nc1ccccc1C(=O)O	x	4%	x	x	x	29%
CCn1c(=O)cc(OCC(=O)N2CCN(c3ccc(C(C)=O)cc3)CC2)c2ccccc21	-3%	1%	x	x	-11%	x
O=c1c2c([N+](=O)[O-])cc([N+](=O)[O-])cc2sn1-c1ccc(Br)cc1	10µM*	10%	-26	-18	u	10%
O=C(NCc1ccc2c(c1)OCO2)C1CCN(S(=O)(=O)c2ccc(Br)s2)CC1	-22%	4%	14	-15	21µM*	u
CC(C)c1ccc2[nH]c(O)c(N=NC(=O)c3ccc(CSc4nncn4C)cc3)c2c1	23µM*	3%	12	u	16µM*	u
COc1cc2c(cc1OC)CN(c1nc(CN3CCCC3)nc3sc(C)c(C)c13)CC2	-23%	5%	18	-67*	u	u
SMILES	DT40 TDP1 CPT	TDP1 inh	Giardia kill	IL-1B inflam inh	TDP1 cell noCPT	ELG1 repair inh
COc1ccc(CNC(=O)c2ccc3c(c2)N(Cc2ccccc2)C(=O)c2ccccc2S3(=O)=O)cc1	u	7%	x	x	-23%	x
Cc1cc(-n2c(C)cc(C(=O)CSc3ncnc4ccccc34)c2C)no1	1.8µM*	9%	1	-13	1.2µM*	-12%
CCc1nc2ccc(C(=O)NCCc3ccccn3)cn2c1N(C)Cc1nccs1	u	x	x	-11	16µM*	x
CCOC(=O)c1[nH]c2ccc(OC)cc2c1NC(=S)N1CCN(c2cccc(C)c2C)CC1	u	1%	-21	-7	u	13µM*
Cc1[nH]c2ccccc2c1C(c1ccncc1)N1CCC(C)CC1 (stereo unspecified)	u	8%	7	-1	18µM*	2%
N=c1c2ccccc2nnn1-c1ccc(C(F)(F)F)cc1	u	1%	-14	-16	6.5µM*	u
CCc1ccc(OCC2Cn3c(nc4c3c(=O)[nH]c(=O)n4C)O2)cc1 (stereo unspecified)	u	x	-8	13	26µM*	u
Cc1cc(N2CCOCC2)nc(N2CCOCC2)n1	-2%	4%	10	12	-6%	9%
Cc1ccc(-n2c(=S)[nH]c3[nH]ncc3c2=O)cc1	-4%	2%	9	8	2%	17%
CC(=O)Nc1cccc2ccc(O)cc12	-1%	x	u	-10	-8%	x
CC(C)(C)CC(=O)OCC(=O)[C@@]12OC(C)(C)O[C@@H]1C[C@H]1[C@@H]3CCC4=CC(=O)C=C[C@]4(C)[C@@]3(F)[C@@H](O)C[C@@]12C	-23%	x	x	x	-13%	x
Cc1ccc(NS(=O)(=O)c2cc3c(cc2F)NC(=O)CC3)cc1C	x	0%	x	x	x	x
CNC(=S)/N=C/NOCc1ccc(Cl)cc1Cl	u	9%	1	-51*	21µM*	12µM*
CC1c2cc3c(cc2CCN1C(=O)c1ccc(Cl)cc1)OCCCO3 (stereo unspecified)	16µM*	5%	5	-59*	13µM*	23µM*
COc1ccc(S(=O)(=O)Nc2nnc(Cc3ccc(OC)c(OC)c3)s2)cc1	4%	-1%	4	7	1%	-14%
CC(CCCN1CCCC1)Nc1ccnc2cc(Cl)ccc12 (stereo unspecified)	u	x	-5	u	23µM*	x
